Drawing on PubChem BioAssay AID687014 (The Scripps Research Institute Molecular Screening Center, 2013), this text covers activation for 60 compounds.

SMILES strings stand for the structures. Screen size: about 370,000 compounds; about 6,800 (1.8%) were called active.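 The calls were made as follows: active = activation above a cutoff set at the mean of all screened compounds plus 3 SD (cut at about 10% in these data); inactive = the rest.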 Many of the other results were omitted from the sample, so actives are more common in it than they were.

The test relates to Nuclear hormone receptor DAF-12 (Heterodera glycines), GAL4 fusion. Nature of the test: hgDAF-12 GAL4 fusion reporter activation – cell-based, luminescence, HEK293, UAS-luciferase, primary screen (AID 687014).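 Also: 0% = DMSO wells and 100% = sodium butyrate wells.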 To be noted: HEK293 GAL4-hgDAF12 UAS-luciferase reporter, agonist luminescence; at 6.8 µM; active compounds read high; normalized to butyrate control. (In a reporter assay the amount or activity of a reporter protein is the signal.)
Turning to `COC(=O)c1ccc(CSc2nnc(NC(C)C)s2)cc1`, the activation is -0.67% (inactive).
Next, `CCOC(=O)C1(Cc2ccccc2)CCN(Cc2cn(C(C)=O)c3ccccc23)CC1`: 1.22% (inactive).
Under `CC1CCN(Cc2nc(-c3ccc(Cl)cc3)no2)CC1` stands 0.37% (inactive); under `Cc1ccc(NC(=O)c2cc3ccccc3o2)cc1`, 15.2% (active); under `COc1cccc(Cn2cc(COC(=O)Nc3ccc(F)cc3)nn2)c1`, -2.67% (inactive).
`Cc1sc2ncnc(N3CCC(C(=O)Nc4ccc(F)cc4Cl)CC3)c2c1C`: the activation was -1.36% (inactive).
As to `CCC[C@H]1C(=O)CC[C@@]23CCCN2C(=O)CCC[C@@H]13`, the activation is 1.6% (inactive).
For `O=C(CSc1nnc(-c2ccccn2)n1-c1ccccc1)Nc1ccc2cn[nH]c2c1`, the activation was 6.78% (inactive).
Next, `O=C(CSc1nc2ccccc2nc1N1CCCCC1)N1CCN(S(=O)(=O)c2cccc([N+](=O)[O-])c2)CC1`: 0.48% (inactive).
Next, `COC(=O)c1ccc(COC(=O)C2CCN(S(=O)(=O)c3c(Cl)cccc3Cl)CC2)o1`: -1.37% (inactive); `CC(=O)c1ccccc1NC(=O)COC(=O)C1COc2ccccc2O1` (stereo not given): 24.1% (active); `Cc1ccc(Cc2c(-c3ccc(Cl)cc3)nc3c4ccccc4ccn23)cc1`: 4.25% (inactive).
Next, `Cc1ccc(C)c(-n2nnnc2SCC(=O)c2c(N)n(C)c(=O)n(C)c2=O)c1`: -2.28% (inactive).
`O=C(Nc1ccccc1)Nc1nc2ccccc2s1`: the activation was 26.4% (active).
Under `CSCCC(NC(=O)c1ccco1)C(=O)OCC(=O)Nc1ncc(Cl)c(C)c1Cl` (stereo not given) stands -1.62% (inactive); under `Cc1cc(NC(=O)c2ccco2)c(=O)n(Cc2c(F)cccc2Cl)c1`, -0.15% (inactive).
With `Cc1cc2nc3c(=O)[nH]c(=O)nc-3n(C[C@H](O)[C@H](O)[C@H](O)CO)c2cc1C`, the activation is -2.63% (inactive).
Next, `CCOC(=O)CC(NC(=O)C1c2ccccc2Oc2ccccc21)c1ccc(C)cc1` (stereo not given): -2.51% (inactive).
Next, `Cc1ccc(-c2csc(NCCc3nc4cc(Cl)c(Cl)cc4n3CCOCCO)n2)cc1`: 0.43% (inactive); `c1ccc(-c2c[nH]c(-c3ccccc3)c2)cc1`: 11.8% (active); `O=C(N/N=C/c1ccsc1)c1cc(O)cc(O)c1`: 2.1% (inactive).
As for `Cc1ccccc1NC(=O)Cn1nnc(-c2ccccc2F)n1`, the activation was -1.63% (inactive).
`Cc1nonc1NC(=O)c1oc2ccccc2c1C`: the activation is 4.37% (inactive).
Under `CCOC(=O)C1CCCN(C(=O)c2cc(-c3cccs3)oc2C)CC1` (stereo not given) stands -2.05% (inactive); under `COc1ccc(/C=N/NC(=O)Cn2cc(C(F)(F)F)ccc2=O)cc1`, -5.01% (inactive); under `COc1ccc(C(=O)NCCSc2ccccc2C)cc1`, 12.8% (active).
Under `O=C(NCc1cccc(CNC(=O)Nc2cccc(O)c2)c1)Nc1cccc(O)c1` stands -0.42% (inactive); under `O=C(Nc1ccc(C2CC2(Cl)Cl)cc1)c1cccc([N+](=O)[O-])c1` (stereo not given), 14.5% (active).
Under `CCOc1ncccc1C(=O)Nc1ccc2c(c1)OCCO2` stands -3.84% (inactive).
Turning to `C/C(=N\Nc1nc2ccccc2[nH]1)c1cccs1`, the activation was 12.3% (active).
Next, `CCOC(=O)c1c(S(=O)(=O)Nc2cccc(Cl)c2)c(C)n(C)c1C`: -4.39% (inactive); `O=C(O)C1C2C=CC(O2)C1C(=O)Nc1ccccn1` (stereo not given): 0.96% (inactive).
Next, `Cc1ccsc1C(=O)NCCc1ccco1`: 8.62% (inactive); `CCc1c(-c2ccccc2OC)ncn1CCc1ccccc1OC`: -2.96% (inactive); `CN(c1ccc(O)cc1)c1nc(-c2cccnc2)cs1`: 11% (active).
Under `C[N+](C)(C)CCNC(=O)c1c[nH]c2ccccc12` stands 0.11% (inactive); under `CC(NS(=O)(=O)c1ccc(Cl)cc1)C(=O)Nc1ccc2c(c1)OCCO2` (stereo not given), 1.96% (inactive).
As for `C/C(=N\NC(=O)c1ccccc1F)c1ccccn1`, the activation was 10.8% (active).
`COC(=O)C1CN(Cc2cn(Cc3ccc(F)cc3)nn2)CCS(=O)(=O)N1Cc1ccc(Cl)cc1` (stereo not given): the activation was -1.71% (inactive).
Under `Cc1cccc(N2C(=O)SC(N(CC(=O)O)c3cccc(C)c3)C2=O)c1` (stereo not given) stands 2.06% (inactive); under `C=CCn1cc(C(=O)NCc2ccc(Cl)cc2)c(=O)c2cc(S(=O)(=O)N(CC)CC)ccc21`, 0.3% (inactive); under `CCSc1nsc(NC(=O)Nc2cccc(C(C)=O)c2)n1`, 8.65% (inactive).
Next, `O=C(Oc1cccc(NC2=NS(=O)(=O)c3ccccc32)c1)c1ccncc1`: -1.92% (inactive); `N#Cc1ccccc1NC(=O)c1cccc(COc2ccc(Cl)cc2Cl)c1`: 12.7% (active).
Next, `COc1cccc(CSc2nnc(-c3cccnc3)n2Cc2ccccc2)c1`: 1.72% (inactive); `CC(=O)Nc1ccc(C(=O)CSc2nc3ccc(C)cc3[nH]2)cc1`: 8.98% (inactive); `Cn1c(SCC(=O)c2cccs2)nnc1-c1ccco1`: 1.52% (inactive).
`Nc1[nH]c(C(=O)c2ccccc2)c(-c2ccc(Cl)cc2Cl)c1C(=O)c1ccccc1`: the activation was 0.29% (inactive).
Next, `CCOC(=O)c1csc(NC(=O)C2CCCN(S(=O)(=O)c3ccc(Cl)s3)C2)n1` (stereo not given): -0.73% (inactive).
Next, `Cc1ccn(-c2cccc(-n3ccc(C)n3)n2)n1`: 18.1% (active); `CC1(c2ccc(Cl)cc2)NC(=O)N(CC(=O)c2ccc3c(c2)OCO3)C1=O` (stereo not given): -1.6% (inactive); `O=C(Nc1ccccc1Cl)c1ccc2nsnc2c1`: 12.6% (active).
Under `Cn1ncc(Br)c1C(=O)NC1CCCC1` stands 2.19% (inactive); under `COC(=O)[C@@]12CCCCC=C1N(CCc1ccc(Cl)cc1)C(=O)[C@H]2CC(=O)NCc1ccc(OC)c(OC)c1`, -3.28% (inactive).
As to `Nc1ccc2c(c1)C(O)c1ccc(Cl)cc1-2` (stereo not given), the activation was 2.17% (inactive).
Under `O=C(Nc1cccc(F)c1)NC1CCCCCCC1` stands 10.7% (active); under `O=C(c1cc(C2CCCCN2S(=O)(=O)c2ccccc2)on1)N1CCOCC1` (stereo not given), 1.09% (inactive).
On to `CC1=C(N2CCN(c3ncccn3)CC2)CCC1=O`, for which the activation is 1.9% (inactive).
Next, `CS(=O)(=O)N(CC(=O)N1CCOCC1)c1ccc2c3c(cccc13)CC2`: 0.28% (inactive).
For the compound `COC(=O)c1ccccc1Oc1c(F)c(F)nc(N2CCOCC2)c1F`, the activation is -0.09% (inactive).
